# Sampled rows, rich in hits. Any-hit rate of the full collection: about 5.9%.
# KB-V1 cytotox: qHTS assay for MDR1-selective chemotherapeutics: Primary screen using the drug-selected MDR subline cells KB-V1; Potency, µM (top dose mostly 46.1 µM), usual class: cytotoxic; KB-V1 MDR cells viability, CellTiter-Glo, 72 h; 3.4% of 400,000 active; note: % is set by controls: 0 for no effect and ±100 for the full control effect; nearly all actives have a fitted effect of over 60% in size
#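 KB-V1, DMEM (no phenol red) + 10% FBS; cpd pin-transferred, titration series; 72 h, 37 degrees C; CellTiter-Glo, luminescence. Data normalized, curve-fit.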
# HepG2 viability: qHTS for Inhibitors of TGF-b: Cytotox Counterscreen | HepG2 CAGA-GFP viability, ATP luminescence, 18 h | Potency, µM (titrated, usually from 46.1 µM), inactives show at the top dose activity change, negative = cytotoxicity, usual class: cytotoxic | 0.76% of 410,000 active | AID 588856, 2011
#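 CellTiter-Glo luminescence gave cytotoxicity after 18 hours at 37 degrees C. The cells were HepG2 CAGA-GFP in 1% FBS DMEM, stimulated with 500 pg/mL TGF-beta after compound addition. %Activity was normalised to no-cell wells (complete cell-killing) and DMSO (no toxicity), and curves were fitted and classified.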
# TGFb inhibitor: qHTS for Inhibitors of TGF-b; HepG2 CAGA-GFP TGF-b/SMAD3 reporter, GFP fluorescence, 18 h; TGF-beta stimulated, 500 pg/mL final; Potency, µM (titrated, usually from 46.1 µM), inactives show at the highest dose activity, negative = inhibition, most hits filed as inhibitors; 1.2% of 410,000 active; note: % is set by controls: 0 for no effect and ±100 for the full control effect; nearly all actives have a fitted effect of over 65% in size
#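 HEPG2 CAGA-GFP reporter cells (1000/well, DMEM with 1% FBS) received compounds, then recombinant TGF-beta at 500 pg/mL final for 18 hours at 37 degrees C. Per-cell GFP summed per well was normalised to unstimulated and stimulated DMSO controls before curve fitting.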
# KB-3-1 tox: qHTS assay for MDR1-selective chemotherapeutics: Primary screen using the parental adenocarcinoma cell KB-3-1. KB-3-1 viability, CellTiter-Glo ATP luminescence, 72 h. Potency, µM (doses to about 46.1 µM), actives largely listed as cytotoxic. 1.4% of 400,000 active; note: % is set by controls: 0 for no effect and ±100 for the full control effect; nearly all actives have a fitted effect of over 60% in size
#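 Here the drug-naive KB-3-1 line serves as comparator for MDR sub-line selectivity; cells received compound titrations, 72 h at 37 °C, then CellTiter-Glo readout.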
# ATXN viability: Viability Counterscreen for Primary qHTS for Inhibitors of ATXN expression; 0.49% of 400,000 active; Potency, µM (highest dose often 56.7 µM), actives largely listed as cytotoxic; AID 651635, 2014; S2 cells (HEK-293 line with an ATXN2-luciferase reporter) viability, CellTiter-Fluor protease fluorescence, 24 h; note: nearly all actives have a fitted effect of over 40% in size
# ATXN2 expr inh: Primary qHTS for Inhibitors of ATXN expression. Potency, µM (doses to about 57 µM), inactives show top-dose activity change, negative = inhibition, actives largely listed as inhibitors. 0.72% of 360,000 active. AID 1745845, 2022. HEK-293 ATXN2-luciferase reporter, luminescence, 24 h; note: % is set by controls: 0 for no effect and ±100 for the full control effect; nearly all actives have a fitted effect of over 55% in size
#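 ATXN2-luciferase reporter cells (luciferase flanked by upstream and downstream ATXN2 gene portions) were treated 24 h at 37 °C with compounds at up to 57 uM. SteadyGlo luminescence gave expression; GF-AFC fluorescence gave viability.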
# An asterisk follows results filed as active; i = inactive; ? = inconclusive; · = no result given. Calls come from the whole dose curve; as a rule, active = well fitted curve in the direction sought with a large enough effect; inconclusive = small, poorly fitted or top-dose-only effect, or another doubt; inactive = no such curve, though single readings can be large; an effect the other way counts as inactive or inconclusive. Potency is the fitted concentration of half-maximal effect.
SMILES,KB-V1 cytotox,HepG2 viability,TGFb inhibitor,KB-3-1 tox,ATXN viability,ATXN2 expr inh
CCN(C(=O)c1cccs1)c1nnc(-c2ccncc2)s1,18.4µM*,-9.8%,-2.0%,i,i,39.2%
COc1ccc(-c2nc3cc(F)ccc3cc2CN(C(=O)c2ccc3c(c2)OCO3)C2CC2)cc1,·,·,·,·,i,·
O=C(NCC1CCCO1)c1ccc(NC(=O)c2ccc(Br)cc2)cc1 (stereo not given),?,-32.3%,0.0%,i,?,-31.9%
COc1ccc(NS(=O)(=O)NC(=O)c2c(C)n(C)c3ccccc23)cc1,i,-3.8%,-2.7%,i,i,13.2%
CCN1C(=O)c2cccc3c(S(=O)(=O)Nc4ccccc4)ccc1c23,11.6µM*,-33.6%,?,?,i,74.7%
CCN1CCN(C(c2cccs2)C(C)NS(=O)(=O)c2ccc(Br)cc2)CC1 (stereo not given),23.1µM*,-3.3%,2.5%,i,i,-9.6%
Cc1ccc(NC(=S)N(CCN(C)C)C(C)c2ccco2)cc1Cl (stereo not given),i,-9.6%,17.8µM*,i,i,·
CC(C)c1ccc(NC(=O)CCNS(=O)(=O)c2ccc3c(c2)CCCC(=O)N3)cc1,i,-29.6%,1.0%,i,?,0.2%
COc1cc([N+](=O)[O-])c2ncsc2c1,i,-3.2%,1.0%,i,i,-10.9%
N#Cc1c(NC(=O)CSc2ncn[nH]2)sc2c1CCCCC2,4.11µM*,-25.7%,-19.4%,i,?,?
COC(=O)Cc1c(C)c2cc3c(c(C)c2oc1=O)OCN(CCc1ccccc1F)C3,i,-25.0%,-4.6%,i,·,-6.2%
c1ccc(N2CCN(c3nc4cc5c(cc4s3)OCCO5)CC2)cc1,2.59µM*,5.1%,0.0%,?,i,14.4%
Cn1c(SCC(=O)N/N=C/c2cccs2)nc2ccccc21,i,-31.1%,-23.6%,i,i,1.8%
CCOc1ccccc1CNC(=O)CCc1c(C)nn(-c2ccc(N3CCCC3)nn2)c1C,·,-28.7%,?,·,·,·
CNC(=O)c1ccc2c(c1)N=C(C)c1cc(C)ccc1S2,?,-13.5%,?,18.4µM*,i,2.1%
Cc1ccc2nc3n(c(=O)c2c1)-c1cc2ccccc2cc1C(=O)NC3Cc1ccc(O)cc1 (stereo not given),i,-1.6%,?,?,?,?
O=C(NCc1ccc(F)cc1)c1ccc(S(=O)(=O)Nc2cccc(C(F)(F)F)c2)cc1,14.6µM*,-56.6%,?,?,i,3.8%
O=C1CC(=O)N(CCNc2ncc(C(F)(F)F)cc2Cl)C(=O)N1,i,0.6%,54.0%,i,i,-7.8%
CCOc1ccc(CCNC(=O)Cn2ncn3c(cc4sc(C)cc43)c2=O)cc1OCC,·,-3.2%,0.0%,·,·,·
CCCCNC(=O)c1ccc(CS(=O)(=O)c2ccc(OC)cc2)o1,i,-4.2%,-1.4%,i,i,2.9%
COc1cc(Cl)c(C)cc1Nc1c2c(nc3ccccc13)CCC2,i,11.2µM*,15.8µM*,4.11µM*,14.1µM*,?
CCCCN(C=O)c1c(CC)nc2c(OCC3CCCCC3)cccn12,i,-39.4%,12.6µM*,?,?,?
CCN(CCCNC(=O)C1CCC(=O)N1Cc1ccc(C)cc1)c1cccc(C)c1 (stereo not given),i,-27.9%,13.8%,i,i,-9.2%
COc1cc(C(=O)Nc2cc(C(F)(F)F)ccc2Cl)cc(OC)c1OC,20.6µM*,0.8%,6.1%,i,i,-27.3%

# Screens as filed in PubChem BioAssay.
